# “And” between values parts separate entries of the source, which are not always exact repeats. Identical values can stand only once. About 83,000 compounds went through this panel and 20% of them were active in at least one assay; those are over-represented in the sample as a whole.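 Assay: single dose, 48 h. Readout: percent growth (0 = no net growth; negative = cell death). Active: <10.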 The source made the active and inactive calls.
# Key:
# Assay in all cases: NCI-60 one-dose screen, 48 h (100 = growth as untreated, 0 = no growth, -100 = all killed)
# Details in all cases: 10 µM unless noted
# DU-145 prostate = tested on: DU-145 prostate
# K-562 leukemia = tested on: K-562 leukemia
# MALME-3M melanoma = tested on: MALME-3M melanoma
# MDA-MB-231 breast = tested on: MDA-MB-231 breast
# RXF 393 renal = tested on: RXF 393 renal
# SF-268 CNS = tested on: SF-268 CNS
# SF-295 CNS = tested on: SF-295 CNS
# SF-539 CNS = tested on: SF-539 CNS
# UACC-257 melanoma = tested on: UACC-257 melanoma
# M14 melanoma = tested on: M14 melanoma
SMILES,growth (DU-145 prostate),growth (K-562 leukemia),growth (MALME-3M melanoma),growth (MDA-MB-231 breast),growth (RXF 393 renal),growth (SF-268 CNS),growth (SF-295 CNS),growth (SF-539 CNS),growth (UACC-257 melanoma),growth (M14 melanoma)
CC(C)(C)C1CCC(=NO)CC1 (stereo not given),112% (inactive),128% (inactive),103% (inactive),104% (inactive),90.6% (inactive),109% (inactive),98.3% (inactive),96.2% (inactive),76.4% (inactive),100% (inactive)
COc1ccc(CCN=Cc2ccc(Cl)cc2)cc1OC,106% (inactive),122% (inactive),135% (inactive),109% (inactive),177% (inactive),99.5% (inactive),121% (inactive),111% (inactive),109% (inactive),111% (inactive)
Nc1ccc(O)c(C(=O)O)c1,105% (inactive) and 128% (inactive),92.9% (inactive) and 74.2% (inactive),109% (inactive) and 116% (inactive),84.3% (inactive) and 91.9% (inactive) and 109% (inactive),92.4% (inactive) and 115% (inactive) and 127% (inactive),89.5% (inactive) and 104% (inactive) and 110% (inactive),109% (inactive) and 107% (inactive) and 113% (inactive),102% (inactive) and 103% (inactive) and 114% (inactive),109% (inactive) and 110% (inactive),93.8% (inactive) and 104% (inactive) and 95.1% (inactive)
NC1=NC(c2ccccc2)N=C(Nc2ccccc2)N1 (stereo not given),105% (inactive) and 100% (inactive),53.4% (inactive) and 65.1% (inactive),84.9% (inactive) and 53.8% (inactive),101% (inactive) and 74.6% (inactive),91.5% (inactive),49.2% (inactive) and 54% (inactive),87.5% (inactive) and 83.6% (inactive),84.8% (inactive) and 55.2% (inactive),91.9% (inactive) and 108% (inactive),81.9% (inactive) and 75.9% (inactive)
OCCS,104% (inactive),91.4% (inactive),101% (inactive),99.3% (inactive),110% (inactive),99.5% (inactive),101% (inactive),100% (inactive),90.9% (inactive),97.6% (inactive)
Nc1ccc2ccc(NS(=O)(=O)N3CCCCC3)cc2c1,12.7% (inactive),8.04% (active),45.3% (inactive),11.8% (inactive),51.4% (inactive),32.3% (inactive),15.1% (inactive),-21.7% (active),87.7% (inactive),11.2% (inactive)
CCN(CC)C(CC(=O)c1ccccc1)C(=O)c1ccccc1 (stereo not given),99.9% (inactive),38.2% (inactive),104% (inactive),110% (inactive),115% (inactive),98% (inactive),103% (inactive),101% (inactive),95.5% (inactive),105% (inactive)
Clc1ccc(/C=C/c2ccc3ccccc3n2)cc1,1.65% (active) and 108% (inactive) and 103% (inactive),17.7% (inactive) and 91.2% (inactive) and 87.3% (inactive),62.3% (inactive) and 89.8% (inactive) and 77.1% (inactive),31% (inactive) and 80.1% (inactive) and 84% (inactive),8.75% (active) and 117% (inactive),43.4% (inactive) and 97.7% (inactive) and 96.9% (inactive),17.9% (inactive) and 74% (inactive) and 84.7% (inactive),1.74% (active) and 102% (inactive),44.2% (inactive) and 134% (inactive) and 104% (inactive),81% (inactive) and 75.3% (inactive)
CS(=O)(=O)OCC1NC(=O)C(COS(C)(=O)=O)NC1=O (stereo not given),111% (inactive) and 102% (inactive),81.6% (inactive) and 104% (inactive),98.1% (inactive) and 103% (inactive),108% (inactive) and 104% (inactive),83.2% (inactive) and 100% (inactive),113% (inactive) and 60.2% (inactive),133% (inactive) and 102% (inactive),106% (inactive) and 97.9% (inactive),75.5% (inactive) and 116% (inactive),91.8% (inactive) and 93.5% (inactive)
CNc1ccc(Cl)cc1S(=O)(=O)c1ccccc1[N+](=O)[O-],105% (inactive),55.7% (inactive) and 73.3% (inactive),78.2% (inactive) and 91.1% (inactive),77.7% (inactive) and 97% (inactive),25.1% (inactive) and 126% (inactive),106% (inactive) and 90.6% (inactive),108% (inactive) and 104% (inactive),86.4% (inactive) and 98.3% (inactive),75.7% (inactive) and 89.8% (inactive),115% (inactive) and 83.4% (inactive)
CC(=O)Oc1ccc(C2(c3ccc(OC(C)=O)cc3)C(=O)Nc3ccccc32)cc1,89% (inactive) and 89.9% (inactive),78.9% (inactive) and 93.8% (inactive),128% (inactive) and 97.8% (inactive),95.4% (inactive) and 87.4% (inactive),66.4% (inactive) and 76.9% (inactive),96.7% (inactive) and 100% (inactive),71.8% (inactive) and 86.3% (inactive),97.2% (inactive) and 92.2% (inactive),110% (inactive) and 114% (inactive),112% (inactive) and 99.4% (inactive)
NCCSSC/C=C\CSSCCN,104% (inactive),95.7% (inactive),103% (inactive),100% (inactive),102% (inactive),99.5% (inactive),104% (inactive),109% (inactive),91.3% (inactive),96.9% (inactive)
COc1cc(Cl)ccc1C,5.38% (active),83.3% (inactive),93.7% (inactive),85.9% (inactive),91.2% (inactive),83.9% (inactive),79.2% (inactive),104% (inactive),85% (inactive),95.8% (inactive)
